Compound activity deposited in PubChem BioAssay by several laboratories.
In the library only some 0.82% were active in any assay of this set; here they are far more common.
Cardiac RTF inh: cardiac RTF calcium sensitivity inhibitors, primary screen, biochemical, IANBD-TnC fluorescence, EC70 calcium | inhibition, % at 7.15 µM | IANBD-labeled cardiac RTF, Ca2+ fluorescence | hit rate 0.12% among 340,000;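 active = inhibition above the mean inhibition of all tested compounds plus 3 SD, cut at about 17% in these data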;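 also: assay run at fixed EC70 calcium of 1.6 mM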
E coli Lon inh: inhibitors of E. coli Lon protease, primary screen, biochemical, fluorescence polarization | P0A9M0 | purified E. coli Lon protease | hit rate 0.42% among 360,000 | inhibition, % at 7.94 µM; in the data active = inhibition above about 13%, passing the limit was not always enough
Target sequence (P0A9M0 whole entry, looked up): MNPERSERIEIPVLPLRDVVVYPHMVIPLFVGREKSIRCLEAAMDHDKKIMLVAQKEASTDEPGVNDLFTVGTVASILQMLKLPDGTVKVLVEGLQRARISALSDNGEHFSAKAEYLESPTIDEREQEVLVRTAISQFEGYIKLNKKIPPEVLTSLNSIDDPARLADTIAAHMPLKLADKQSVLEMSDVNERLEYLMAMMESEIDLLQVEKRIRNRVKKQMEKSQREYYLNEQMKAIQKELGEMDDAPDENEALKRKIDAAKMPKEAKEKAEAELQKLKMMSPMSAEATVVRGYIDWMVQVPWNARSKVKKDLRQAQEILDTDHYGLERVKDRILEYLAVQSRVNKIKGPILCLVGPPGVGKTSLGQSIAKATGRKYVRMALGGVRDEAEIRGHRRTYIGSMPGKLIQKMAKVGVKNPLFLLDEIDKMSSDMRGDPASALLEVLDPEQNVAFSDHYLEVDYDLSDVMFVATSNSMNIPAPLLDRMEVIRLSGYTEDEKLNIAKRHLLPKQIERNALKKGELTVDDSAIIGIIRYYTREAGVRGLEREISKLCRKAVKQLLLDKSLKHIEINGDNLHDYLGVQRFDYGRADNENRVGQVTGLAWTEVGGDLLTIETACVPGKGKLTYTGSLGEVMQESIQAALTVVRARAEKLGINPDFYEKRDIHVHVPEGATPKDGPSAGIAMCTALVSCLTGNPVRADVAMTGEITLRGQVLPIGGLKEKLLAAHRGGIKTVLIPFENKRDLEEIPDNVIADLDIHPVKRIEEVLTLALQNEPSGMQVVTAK
Keap1-Nrf2 PPI: Keap1-Nrf2 protein-protein interaction inhibitors, primary screen, biochemical, fluorescence polarization, single point; inhibition, % at 9.4 µM; hit rate 0.15% among 340,000; Kelch-like ECH-associated protein 1 (Homo sapiens), Q14145; Keap1 Kelch-Nrf2 peptide fluorescence polarization, 1536-well; in the data active = inhibition above about 12%;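 also: human Keap1 Kelch domain with fluorescein labeled Nrf2 9mer peptide probe; higher means more block of Keap1 binding to Nrf2 peptide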
LANA DNA inh: inhibitors of KSHV C-LANA binding to DNA, primary screen, biochemical, fluorescence polarization, FAM-LBS DNA, MBP-C-LANA, single point; AID 504423, 2011; hit rate 0.078% among 340,000; inhibition, % at 9 µM; Kaposi's sarcoma herpesvirus LANA C-terminal domain (residues 932-1162) DNA binding;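 active = highest replicate inhibition at or above 60% at 9 µM, even if other replicates fall short; inactive = all replicates below 60% inhibition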
cardiac RTF act: cardiac RTF calcium sensitivity activators, primary screen, biochemical, IANBD-TnC fluorescence, EC20 calcium; AID 493008, 2010; Troponin I, cardiac muscle (Homo sapiens) + Troponin T, cardiac muscle (Homo sapiens) + …; activation, % at 7.2 µM; hit rate 0.24% among 340,000; IANBD-labeled TnC RTF fluorescence at EC20 calcium; 0% EC20 calcium, 100% full calcium;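 active = activation above the mean over all tested compounds plus 3 SD, cut at about 30% in these data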;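 also: rise in fluorescence read as greater calcium sensitivity of cardiac thin filaments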
eLon confirm: E. coli Lon protease inhibitor retest, confirmation, biochemical, fluorescence polarization; hit rate 31% among 1,400; inhibition, % at 7.94 µM; shares compounds with E coli Lon inh; AID 602230, 2012; purified E. coli Lon; in the data active = inhibition above about 16%
Numbers stand for hits; i = inactive; nt = no result given; + = active, no number; ! = not confirmed by another sample.

SMILES	Cardiac RTF inh	E coli Lon inh	Keap1-Nrf2 PPI	LANA DNA inh	cardiac RTF act	eLon confirm
CCO[C@H]1OC(C(=O)N2CCN(Cc3ccccc3)CC2)=C[C@@H](C)[C@@H]1CCCO	i	28.5	i	i	i	i
COc1ccccc1Cc1c(-c2ccc(F)cc2)nc2ccc(Cl)cn12	nt	i	nt	nt	nt	nt
c1ccc2c(c1)CCCN2Cc1nnc2n1CCCCC2	i	66	i	i	37	i
CCc1nc2ccc(C(=O)NCc3ccccc3OC)cn2c1N(CC)Cc1cccc(Br)c1	nt	i	nt	nt	nt	nt
CCCn1c(C(C)Nc2nc(C)cs2)nc2cc(Cl)c(Cl)cc21 (stereo not given)	i	116	i	i	i	i
CC(=O)Nc1ccc(C(=O)Nc2ccc(S(=O)(=O)N3CCCCC3)cc2)cc1	i	i	i	i	i	nt
CN1CC=C2C(C#N)=C(N)C(C#N)(C#N)C(Cc3ccccc3)C2C1 (stereo not given)	i	39	i	i	i	i
Cc1cccc(NC(=O)CCN2CC(C)OC(C)C2)c1 (stereo not given)	i	i	i	i	i	nt
COC(=O)c1cc2c(-c3ccccc3)cc3ccccn3c-2c1C(=O)OC	i	i	i	i	i	nt
Cc1ccc(N2C(=O)c3cccc4c([N+](=O)[O-])ccc(c34)C2=O)c2cccnc12	i	i	i	i	i	nt
CN1CCN(C(=O)c2ccc3c(c2)N(Cc2ccc(Cl)cc2)C(=O)c2ccccc2S3=O)CC1 (stereo not given)	i	i	i	i	i	nt
CCCCOCCCNC(=O)C[C@@H]1C[C@@]2(C(=O)OCC)CCCC=C2N(Cc2ccc3c(c2)OCO3)C1=O	nt	i	nt	nt	nt	nt
COc1ccc(Cn2cc(CN3CC(N4CCN(C)CC4)CS3(=O)=O)nn2)cc1 (stereo not given)	nt	i	nt	nt	nt	nt
COc1ccc(CC(N)c2csc(Nc3ccc(C(=O)c4ccccc4)cc3)n2)cc1 (stereo not given)	nt	i	nt	nt	nt	nt
CCCN1CCCc2cc(CN)ccc21	i	38	i	i	i	47
O=C(CNC(=O)c1ccc(-c2ccccc2)cc1)Nc1ccc(S(=O)(=O)Nc2ncccn2)cc1	i	30.1	i	i	i	42.7
CCCCNC(=O)c1ccc2nc(-c3ccco3)c(-c3ccco3)nc2c1	i	i	i	i	i	nt
Cc1cccnc1C(NC(=O)C1CCN(Cc2cn(C)c3ccccc23)CC1)c1ccc(Cl)cc1 (stereo not given)	nt	i	nt	nt	nt	nt
Cc1cc(C=O)c(O)cc1O	i	37.2	i	i	i	i
CN1Cc2c(N)cccc2C(c2ccccc2)C1 (stereo not given)	i	55!	i	i	31!	75
Cc1[nH]c2ccccc2c1/C=N\NC(=O)c1ccco1	i	159	i	i	i	i
Oc1ccc(C2C=C(c3ccc(F)cc3)Nc3ncnn32)cc1 (stereo not given)	i	i	i	i	i	nt
CCCCn1nnnc1C(c1ccccc1)N1CCN(C(=O)c2ccco2)CC1 (stereo not given)	nt	i	nt	nt	nt	nt
Nc1[nH]c(=O)[nH]c(=O)c1N=Cc1ccccc1	i	90	i	i	i	53
CN(C)c1cccc(CNC(=O)c2ccc3sc([C@@H]4O[C@H](CO)[C@H](O)[C@H](O)[C@H]4O)nc3c2)c1	nt	i	nt	nt	nt	nt
SMILES	Cardiac RTF inh	E coli Lon inh	Keap1-Nrf2 PPI	LANA DNA inh	cardiac RTF act	eLon confirm
O=C(O)/C=C/C(=O)Nc1ccc(O)cc1	i	120.5	i	i	i	i
CN1CCN(C(=O)c2ccc3c(c2)N(Cc2ccccc2F)C(=O)c2ccccc2S3=O)CC1 (stereo not given)	i	16	i	i	i	i
Cc1ccc(NC(=O)C2(C)CCN2C(=O)CC(c2ccccc2)c2ccccc2)cc1 (stereo not given)	nt	i	nt	nt	nt	nt
Cc1ccccc1NC(=O)C1CCCN(c2ncnc3onc(-c4ccc(F)cc4)c23)C1 (stereo not given)	i	16	i	i	i	i
CCN1CC=C2C(C#N)=C(N)C(C#N)(C#N)[C@H](c3cccc(OC)c3OC)[C@H]2C1	i	36	16	i	36	i
O=C(C[C@@H]1C[C@H]2c3cc(NC(=O)c4cccnc4)ccc3O[C@H]2[C@H](CO)O1)NCc1ccc(Oc2ccccc2)cc1	nt	i	nt	nt	nt	nt
O=C(COC(=O)c1ccc(F)cc1Cl)NC1CC1	nt	i	nt	nt	nt	nt
CC(C)(C)c1ccc(C(=O)Nc2cccc3ncccc23)cc1	i	44	i	i	i	44
NC(=O)c1cc2c3ccccc3ccn2c1-c1ccccc1	i	25	i	i	i	18
O=C1ON=C(c2ccccc2)/C1=C/c1cccnc1	i	17	i	i	i	i
Cc1[nH]c2ccccc2c1/C=N/NC(=O)c1cccc(F)c1	i	31	i	i	i	i
Cc1ccc(S(=O)(=O)NNC(=S)Nc2ccccc2)cc1	i	22	i	i	i	i
OC(c1cccc(Cl)c1)c1nc(-c2csc3ccccc23)cs1 (stereo not given)	nt	i	nt	nt	nt	nt
Nc1nc(N=Nc2ccc(O)cc2)cc(=O)[nH]1	nt	67	nt	nt	nt	35
CC(=O)[C@@]1(O)Cc2c(O)c3c(c(O)c2[C@H](O[C@H]2C[C@H](N)[C@H](O)[C@H](C)O2)C1)C(=O)c1ccccc1C3=O	nt	+	nt	nt	nt	+
Cc1coc2c(C)c3oc(=O)c(CCC(=O)N[C@H](C(=O)O)C(C)C)c(C)c3cc12	nt	i	nt	nt	nt	nt
CC1=CC(=O)Nc2ncccc2O1	nt	i	nt	nt	nt	nt
CCOC(=O)N1CCC(NC(=O)CCN2C(=O)C3C4C=CC(C4)C3C2=O)CC1 (stereo not given)	i	i	i	i	i	nt
O=C(Cn1ccc2ccccc2c1=O)NCCC(=O)N1CCN(c2ccccc2)CC1	i	i	i	i	i	nt
Cc1cc(NC(=O)CSc2nnc(-c3ccncc3)n2Cc2ccccc2)n(-c2ccccc2)n1	i	i	i	i	i	nt
N#Cc1c(NCCCO)nc(-c2ccccc2)c2c1CCCC2	i	14	i	i	i	i
CC[C@H](CO)Oc1cc(NCc2cccc(N)c2)c2ncn(C(C)C)c2c1	nt	i	nt	nt	nt	nt
O=C(CC1CCCCC1)NC1CCCC1	i	i	i	i	i	nt
NS(=O)(=O)c1ccc(NS(=O)(=O)c2ccc(C3CNC(=O)C3)cc2)cc1 (stereo not given)	i	19.1	i	i	i	i
Cc1nc(C(F)(F)F)ccc1C(=O)N1CCC1(C)C(=O)NS(=O)(=O)c1ccc2ccccc2c1 (stereo not given)	nt	i	nt	nt	nt	nt
C#CCN1c2ccccc2Sc2cccnc21	i	165	i	i	30	21
